High-throughput results deposited in PubChem BioAssay by National Center for Advancing Translational Sciences (NCATS).
Hits are enriched below; roughly 19% of the tested compounds scored in any of these assays.
HT1080NT lethal – kills 2HG-producing HT-1080-NT fibrosarcoma cells; hit rate 1.6% among 360,000; AID 686970; Potency, µM (doses to about 46.1 µM), inactives show at the highest dose activity, negative = less viability, hits mostly cytotoxic; HT-1080-NT fibrosarcoma viability, CellTiter-Glo ATP luminescence, 48 h;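 also: NT is the 2HG producing partner of a matched IDH1 knockdown line; potency is read from the fitted curve at half-maximal effect; 0% = DMSO-treated cells and -100% = media-only wells without cells; nearly all actives have a fitted effect of over 55% in size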
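Viability by CellTiter-Glo luminescence after 48 h compound exposure at 37C of HT-1080-NT cells (750/well, RPMI, 5% FBS). % activity scaled between DMSO wells and medium-only wells, then curve-fitted and categorized by curve class.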
HT1080 IDH1KD tx – toxicity to HT-1080 IDH1 knockdown cells (counter line). HT-1080 IDH1 knockdown viability, ATP luminescence, 48 h. Potency, µM (titrated, usually from 46.1 µM), for inactives: at the top dose activity, negative = toxicity, most hits filed as cytotoxic. hit rate 2% among 360,000;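 also: potency is read from the fitted curve at half-maximal effect; 0% = DMSO wells and -100% = cell-free medium wells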
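Luminescent ATP read-out (CellTiter-Glo, 10 min at room temperature) after 48 h compound exposure at 37 °C gave viability of IDH1-knockdown HT-1080 cells. Activity was normalised to DMSO and cell-free wells, then fitted as concentration-response curves.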
IL1B secr inh – blocks inflammasome-driven IL-1 beta release. THP-1 LPS/ATP IL-1B secretion, AlphaLISA, 16 h; stronger effect = lower value. activity change, % at 57.5 µM. hit rate 4.7% among 360,000. AID 743279; in the data active = activity change below about -50%; inconclusive = mostly about -30% to -49%
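Secreted IL-1B measured by AlphaLISA bead assay after 16 h compound exposure of THP-1 cells; compounds (final up to 57.5 uM) added 1 h before LPS (250 ng/mL) and ATP (1.25 mM) stimulation; lower signal means less secretion.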
TDP1 cell CPT – DT40-hTDP1 cell growth loss with CPT; AID 686979; chicken DT40 Tdp1-/-;hTDP1 cells + 20 nM CPT, ATP luminescence, 48 h; hit rate 12% among 420,000; Potency, µM (titrated, usually from 46.2 µM), for the others: top-dose activity change, negative = growth inhibition, usual class: inhibitors; also: potency is read from the fitted curve at half-maximal effect; nearly all actives have a fitted effect of over 55% in size
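Cell growth measured by CellTiter-Glo luminescence after a minimum 48 h, 37 C compound exposure with 20 nM CPT in Tdp1-knockout DT40 cells stably expressing hTDP1, seeded 400/well; qHTS titration format.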
TDP1 cell noCPT – qHTS for Inhibitors of human tyrosyl-DNA phosphodiesterase 1 (TDP1): qHTS in cells in absence of CPT; DT40 Tdp1-/- hTDP1 cells, no CPT, ATP luminescence, 48 h; Potency, µM (top dose mostly 46.2 µM), inactives show top-dose activity change, negative = growth inhibition, actives largely listed as inhibitors; hit rate 15% among 420,000; AID 686978, 2013; also: potency is read from the fitted curve at half-maximal effect; nearly all actives have a fitted effect of over 55% in size
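Cells were dispensed at 400 per well, compounds added by pin tool, plates incubated ≥48 hr at 37 °C, then CellTiter-Glo added for 30 min at room temperature before luminescence reading. Line: DT40 Tdp1-/- complemented with hTDP1; camptothecin omitted.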
Numbers without * were called inactive; i = inactive; ? = inconclusive; / = not tested or not shown; [ ] = dose if it differs, or a comment. Unless noted, calls follow the shape of the dose curve; as a rule, active = well fitted curve in the direction sought with a large enough effect; inconclusive = small, poorly fitted or top-dose-only effect, or another doubt; inactive = no such curve, though single readings can be large; an effect the other way counts as inactive or inconclusive. Unless noted, % is scaled to controls: 0 for no effect and ±100 for the full control effect.

SMILES | HT1080NT lethal | HT1080 IDH1KD tx | IL1B secr inh | TDP1 cell CPT | TDP1 cell noCPT
COc1ccc(S(=O)(=O)Nc2c(C)cccc2C)cc1-n1cnnn1 | 19.0% | 12.0% | -7.8 | ? | -9.1%
CN(C)C(=O)c1cccc(-c2cnc3c(NC=O)cc(-c4ccccc4F)cn23)c1 | -4.4% | -17.3% | 4.0 | ? | 18.4µM*
CC(C)CNC(=O)c1ccccc1NC(=O)CN(c1ccccc1)S(=O)(=O)N(C)C | 5.1% | -9.8% | -12.5 | 3.4% | -8.6%
Cn1c(SCc2ccccc2C#N)nc2ccccc2c1=O | -0.3% | -22.5% | 0.0 | -20.9% | ?
CCSc1nnc(Cn2c(=O)sc3ccccc32)n1C | 1.1% | 6.0% | -4.9 | 13µM* | -14.5%
CCn1cc(C(=O)N2CCN(c3ccccc3)CC2)c(=O)c2cc(S(=O)(=O)N3CCC(C)CC3)ccc21 | / | / | / | ? | -22.0%
Cc1ccc(C(=O)N/N=C\C=C\c2ccc(Br)cc2)cn1 | -15.0% | -0.8% | 19.6 | -24.1% | ?
Cc1ccc(-c2nc3ccccc3n3nnnc23)cc1 | 2.6% | 2.4% | 2.2 | 13µM* | 7.31µM*
Cc1cc(C(C)(C)C)oc1C(=O)N(CC(=O)NC1CCCC1)Cc1ccccc1 | 7.8% | -1.7% | -9.0 | 14.6µM* | 13µM*
Cc1cc(C)c2nc(Nc3nc(CSc4nc5ccccc5[nH]4)cc(=O)[nH]3)nc(C)c2c1 | -1.7% | 9.5% | -10.9 | -24.7% | ?
COc1cc(OC)nc(NC(=O)CSc2nnc(-c3ccccc3)n2C2CCCCC2)n1 | 16.3% | 12.6% | -23.9 | -10.9% | ?
Cc1cccc(C(=O)NCC(=O)NNC(=O)c2ccccc2O)c1 | -10.4% | -10.1% | 4.8 | -3.0% | -15.8%
NNC(=O)c1[nH]c2ccc(Cl)cc2c1-c1ccccc1 | ? | ? | 26.5 | ? | 20.6µM*
CCN(CC)S(=O)(=O)c1ccc(N2CCOCC2)c(NC(=S)NC(=O)c2ccco2)c1 | -24.0% | -13.2% | ? | 10.3µM* | ?
Cc1ccc2c(c1Br)/C(=N/N1C(=O)c3ccccc3C1=O)C(=O)N2 | 10.6% | 11.8% | -12.8 | 20.6µM* | 23.1µM*
CCc1cccc(C)c1NC(=S)NCC(c1cccnc1)N1CCOCC1 (stereo not given) | 17.1% | 16.9% | 15.4 | -3.0% | -17.7%
Cc1cccc(CN2CCN(C(=O)c3cccc4ccccc34)CC2)c1 | -0.1% | -17.2% | -25.3 | 16.4µM* | ?
CCCNC(=O)NNC(=O)c1ccc(F)cc1 | 19.7% | 18.1% | 1.9 | ? | ?
Cc1cccc(C)c1-n1nnnc1C(c1cc2ccccc2o1)N1CCN(C/C=C/c2ccccc2)CC1 (stereo not given) | ? | ? | -11.2 | 18.4µM* | 23.1µM*
CCCN(CCC)C(=O)c1cc2c(=O)n3cccc(C)c3nc2n1C | / | / | / | 16.4µM* | 23.1µM*
COc1ccc(/C(C)=N/Nc2nc3ccccc3nc2C)cc1 | ? | ? | 10.4 | ? | 23.1µM*
CCCCC/C=C/C=C1/C(=O)C=C[C@@H]1C/C=C\CCCC(=O)O | / | / | / | 0.9%[4.12 µM] | -30.0%[4.12 µM]
O=C(NCc1ccccc1)C(c1ccccc1)n1c(C2CC2)nc2ccccc21 (stereo not given) | -13.2% | -26.4% | -7.6 | ? | ?
COc1ccc(C(C)=O)cc1CSc1nnc(Nc2ccccc2)s1 | ? | ? | -28.2 | ? | 16.4µM*
CCCCn1c(CCc2ccccc2)nc2cc3[nH]c(=O)c(C(C)C)nc3cc21 | -9.2% | ? | -5.4 | ? | ?
SMILES | HT1080NT lethal | HT1080 IDH1KD tx | IL1B secr inh | TDP1 cell CPT | TDP1 cell noCPT
COc1cccc(CNn2c(-c3cccc(C)c3)nc3ccccc3c2=O)c1O | -4.1% | -3.7% | -22.7 | ? | ?
Cc1cc(C)c2c(N)c(C(=O)NN3CC(=O)N(c4cccc(Cl)c4)CC3=O)sc2n1 | -22.4% | -20.3% | 2.4 | 0.0% | -26.3%
CCOC(=O)C1=CN(Cc2cccc(-c3cccnc3)c2)S(=O)(=O)N(C)C1C (stereo not given) | 0.0% | -4.1% | -16.8 | ? | 13µM*
Cc1ccc(CN2CCCC2(C)C(=O)NC(C)C)cc1 (stereo not given) | 10.7% | 20.7% | 29.7 | ? | ?
Cc1c(-c2ccc(Br)cc2)nc2ccccn12 | ? | -19.7% | -80.9* | -29.8% | ?
CCCOc1ccc(/C=C2/C(=O)ON=C2C)cc1OCC | 4.0% | -2.6% | -27.4 | ? | ?
O=S(=O)(Nc1ccc(F)cc1F)c1ccc(-n2cccn2)cc1 | / | / | / | 16.4µM* | ?
CCOc1ccccc1-c1noc(CCCC(=O)Nc2cccc(C(F)(F)F)c2)n1 | / | / | / | 18.4µM* | 18.4µM*
CCC(Sc1nncn1C)C(=O)Nc1nnc(-c2ccccc2Cl)s1 (stereo not given) | 20.0% | 6.5% | -6.2 | -29.0% | 9.6%
Cc1ccc(NC(=O)Cn2cnc3sc(C)c(S(=O)(=O)N4CCN(c5ncccn5)CC4)c3c2=O)cc1F | / | / | / | -23.9% | ?
O=C1Nc2ccccc2C(=O)N(Cc2ccccc2)C1C(=O)NC1CC1 (stereo not given) | 17.8% | 4.0% | 23.0 | 6.4% | 1.3%
CSc1ccc(C2Nc3cccc4cccc(c34)N2)cc1 | 2.7% | 2.1% | 7.3 | 14.6µM* | ?
Cc1[nH]c2ccccc2c1CCN(Cc1cccnc1)C(=S)Nc1cccc(F)c1 | -26.5% | -13.1% | -70.2* | ? | ?
O=C(COc1ccccc1Cl)Nc1nc(-c2ccncc2)cs1 | 2.1% | -4.7% | -2.3 | 14.6µM* | 16.4µM*
O=C(Nc1ccc(Cc2ccncc2)cc1)c1cc(F)c(F)cc1Cl | 11.4% | -6.3% | 0.0 | -4.0% | -17.0%
Cn1c(=O)cc(C(=O)N/N=C/c2ccc(F)cc2)[nH]c1=O | 13.0% | 15.0% | 14.3 | 12.0% | 12.5%
CC(CNC(=O)C(=O)NC(C)CCc1ccccc1)Cc1ccccc1 (stereo not given) | -14.1% | -15.9% | 9.8 | -4.3% | -3.5%
COc1ccc(CCN(C)C(=O)c2cc(=O)c3ccccc3o2)cc1OC | 14.9% | 28.9% | -53.8* | -6.5% | -21.0%
N=c1c(C(=O)NCc2ccco2)cc2c(=O)n3ccccc3nc2n1CCc1ccccc1 | 0.8% | -3.8% | -0.9 | 18.4µM* | 20.6µM*
Cc1nnc(NC(=O)C2CCN(c3nnnn3-c3ccccc3)CC2)s1 | 3.9% | -0.9% | 25.0 | ? | -12.9%
Cc1ccc2sc(N(CCCN(C)C)C(=O)c3ccc(S(=O)(=O)N(C)C4CCCCC4)cc3)nc2c1C | -11.5% | ? | ? | 9.2µM* | 5.8µM*
COc1ccc(CNC(=O)c2cccc3c(-c4cccc(C(N)=O)c4)coc23)cc1OC | ? | 5.8µM* | 52.1 | 3.66µM* | 5.17µM*
Cc1ccc(C)c(N(CC(=O)NC2CCCCC2)C(=O)c2csnn2)c1 | 1.5% | 3.9% | -7.0 | 4.5% | -21.2%
O=C(CSc1ccc2c(c1)OCCO2)Nc1ccc(Br)cc1 | -4.4% | -7.4% | -5.0 | -24.9% | -28.0%
